Experimental data as given in PubChem BioAssay (NCI).
The panel holds about 83,000 compounds, 20% with a hit somewhere; the sample as a whole holds those more often.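 Method: cells in 96-well plates; compound added at one concentration; 48 h incubation; percent growth measured; values under 10 scored active.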 Values without a mark were called inactive. Activity calls are given as the source filed them.

Test system: UO-31 renal
Assay: NCI-60 one-dose screen, 48 h (100 = growth as untreated, 0 = no growth, -100 = all killed)
Settings: 10 µM unless noted

Row | Compound | growth
1 | C=CCC1(CC)C(=O)NC(=S)NC1=O | 83.7%
2 | NC(Cc1ccc2c(c1)OCO2)c1ccc2c(c1)OCO2 (stereo unspecified) | 100%
3 | O=C(CF)N(O)c1ccc(/C=C/c2ccccc2)cc1 | 36.2%
4 | COc1ccc(/C=C(/C(=O)N2CCCC2)c2cc(OC)c(OC)c(OC)c2)cc1N | 51.7%
5 | Nc1nc(N)c(-c2ccc(Cl)c(Cl)c2)c(/C=C/c2ccc(S(=O)(=O)F)cc2)n1 | 74.7%
6 | Oc1ccc(O)c2c1C1(Cl)C(Cl)=C(Cl)C2(Cl)C1(Cl)Cl | 44.2%
7 | CN(C)P1(N(C)C)=NP(N(C)C)(N(C)C)=NP(N(C)C)(N(C)C)=N1 | 83.1%
8 | CCCCNCCc1ccccn1 | 88.4%
9 | CNC(=O)Oc1cccc(OC)c1 | 97.5%
10 | C=C=[CH][Sn]([c]1ccccc1)([c]1ccccc1)[c]1ccccc1 | -84.3% (active)
11 | NC(=O)SCC(=O)Nc1ccc([As](=O)(O)O)cc1 | 93.8%
12 | C[C@]12CC[C@H]3[C@@H](C[C@@H]4N=C(c5ccc(O)cc5)S[C@@]45C[C@H](O)CC[C@]35C)[C@@H]1CC[C@@H]2O | 9.33% (active)
13 | CC1(C)N=C(N)N=C(N)N1c1ccc(CCCCc2ccc(S(=O)(=O)F)cc2)cc1 | 104%
14 | Nc1c(Br)cc2c3c(cccc13)-c1ccccc1-2 | 42.4%
15 | COc1cc2c(cc1OC)CN(C)C(C)C2 (stereo unspecified) | 93%
16 | CC(C)C1c2ccc(O)cc2Oc2nc(N)c(C#N)c(N)c21 (stereo unspecified) | 89.2%
17 | c1ccc2nc(OCCN3CC3)ccc2c1 | 59.4%
18 | CC1(C)N=C(N)N=C(N)N1c1ccc(CNC(=O)Nc2ccc(S(=O)(=O)F)c(Cl)c2)c(Cl)c1 | 88.2%
19 | c1ccc(-c2ccc3ccccc3[o+]2)cc1 | 73.5%
20 | CSc1ccccc1NP1(=O)OCC(C)([N+](=O)[O-])CO1 (stereo unspecified) | 78.3%
21 | CC1COC(=O)C1 (stereo unspecified) | 90.4%
22 | C[CH2][Pb]([CH2]C)([CH2]C)[O]C(=O)COc1ccccc1 | -6.3% (active)
23 | COc1ccc(/C=C\c2cc(OC)c(OC)c(OC)c2)cc1N/C=C\C(=O)c1c[nH]c2ccccc12 | 26.4%
24 | CCCC(C)(C)c1ccc2c(c1)OC(C)(C)[C@@H]1CC=C(C)C[C@@H]21 | 79.8%
25 | OC1(c2ccc(Cl)cc2Cl)c2ccccc2C2=NCCN21 (stereo unspecified) | 82.1%
26 | O=C(Nc1ccc(S(=O)(=O)F)cc1)Oc1ccccc1 | 87%

Test system: TK-10 renal
Assay: as above
Settings: 10 µM unless noted

Row | Compound | growth
27 | Fc1ccc(C2=NN(c3ccccc3)C(c3sc(N(CCCl)CCCl)nc3Cl)C2)cc1 (stereo unspecified) | 117%
28 | c1ccc(CCN2CCCCC2Cc2ccccc2)cc1 (stereo unspecified) | 96.6%
29 | CC(=O)O[C@H]1CCC2(C)C(=CCC3C2CCC2(C)/C(=N/OC(=O)c4ccc(N(CCCl)CCCl)cc4)CCC32)C1 (stereo partly specified) | 79.8%
30 | O=[As]c1ccc(C(=O)c2ccc(Oc3ccccc3)cc2)cc1 (stereo unspecified) | -98.8% (active)
31 | Cc1cc(NC(=O)NCCOc2ccc(N3C(N)=NC(N)=NC3(C)C)cc2Cl)ccc1S(=O)(=O)F | 35.3%
32 | C=CCc1ccc(OC(=O)Cc2ccccc2)c(OC)c1 | 110%
33 | CC(C)(O)/C=C/C(=O)[C@](C)(O)[C@H]1[C@H](O)C[C@@]2(C)[C@@H]3CC=C4[C@@H](C=C(O)C(=O)C4(C)C)[C@]3(C)C(=O)C[C@]12C | -54.9% (active)
34 | C=CCC1(CC)C(=O)NC(=S)NC1=O | 111%
35 | NC(Cc1ccc2c(c1)OCO2)c1ccc2c(c1)OCO2 (stereo unspecified) | 105%
36 | O=C(CF)N(O)c1ccc(/C=C/c2ccccc2)cc1 | 67.4%
37 | COc1ccc(/C=C(/C(=O)N2CCCC2)c2cc(OC)c(OC)c(OC)c2)cc1N | 75.3%
38 | Nc1nc(N)c(-c2ccc(Cl)c(Cl)c2)c(/C=C/c2ccc(S(=O)(=O)F)cc2)n1 | 86.8%
39 | Nc1c(Br)cc([N+](=O)[O-])cc1[N+](=O)[O-] | 114%
40 | Oc1ccc(O)c2c1C1(Cl)C(Cl)=C(Cl)C2(Cl)C1(Cl)Cl | 75.4%
41 | CN(C)P1(N(C)C)=NP(N(C)C)(N(C)C)=NP(N(C)C)(N(C)C)=N1 | 95.3%
42 | CCCCNCCc1ccccn1 | 96.8%
43 | CNC(=O)Oc1cccc(OC)c1 | 125%
44 | C=C=[CH][Sn]([c]1ccccc1)([c]1ccccc1)[c]1ccccc1 | -74.7% (active)
45 | NC(=O)SCC(=O)Nc1ccc([As](=O)(O)O)cc1 | 105%
46 | C[C@]12CC[C@H]3[C@@H](C[C@@H]4N=C(c5ccc(O)cc5)S[C@@]45C[C@H](O)CC[C@]35C)[C@@H]1CC[C@@H]2O | 89.3%
47 | CC1(C)N=C(N)N=C(N)N1c1ccc(CCCCc2ccc(S(=O)(=O)F)cc2)cc1 | 14.1%
48 | COc1cc2c(cc1OC)CN(C)C(C)C2 (stereo unspecified) | 101%
49 | c1ccc2nc(OCCN3CC3)ccc2c1 | 108%
50 | CC1(C)N=C(N)N=C(N)N1c1ccc(CNC(=O)Nc2ccc(S(=O)(=O)F)c(Cl)c2)c(Cl)c1 | 22.6%
51 | c1ccc(-c2ccc3ccccc3[o+]2)cc1 | 139%
52 | CSc1ccccc1NP1(=O)OCC(C)([N+](=O)[O-])CO1 (stereo unspecified) | 110%
53 | CCCC(C)(C)c1ccc2c(c1)OC(C)(C)[C@@H]1CC=C(C)C[C@@H]21 | 107%
54 | OC1(c2ccc(Cl)cc2Cl)c2ccccc2C2=NCCN21 (stereo unspecified) | 76.6%
55 | CC1(CF)NC(=O)NC1=O (stereo unspecified) | 128%
56 | O=C(Nc1ccc(S(=O)(=O)F)cc1)Oc1ccccc1 | 96.5%
